Laboratory results reported in PubChem BioAssay (NCI).
About 79,000 compounds went through this panel and 15% of them were active in at least one assay; those are over-represented in the sample as a whole. A number with no mark means an inactive call. Active and inactive are the calls of the source. Rule as the data show it: active = growth inhibition above about 70%; inactive = the rest. Where a SMILES comes first, the peptide text is derived from it. [ ]: non-standard residue; d: D form. The star is where a group is joined. Cbz = O=C(OCc1ccccc1)*; Nva = CCC[CH](N)C(=O)O

Tests used:
[1] = NCI Yeast Anticancer Drug Screen. Data for the rad50 strain (AID 155);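 also: 0% = growth of vehicle-only cultures of the same strain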; conditions: S. cerevisiae rad50 strain growth inhibition; at 50.0 µM; hits give high values
Procedure, shortened: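 DNA repair mutant yeast, compound exposure, growth read-out; inhibition is taken relative to vehicle.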

[2] = NCI Yeast Anticancer Drug Screen. Data for the mec2-1 strain (AID 157); conditions: S. cerevisiae mec2-1 strain, at 50.0 µM, hits give high values
Procedure, shortened: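 Compounds were applied to mec2-1 yeast cells. Their growth was then compared with that of vehicle-treated cultures to give growth inhibition.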

[3] = NCI Yeast Anticancer Drug Screen. Data for the sgs1 mgt1 strain (AID 161);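 also: 0% = growth of cultures given vehicle only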; conditions: S. cerevisiae sgs1 mgt1 strain, at 50.0 µM, hits give high values
Procedure, shortened: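 Compounds are added to genetically altered yeast, and growth is compared with cultures given vehicle alone to give percent inhibition.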

[4] = NCI Yeast Anticancer Drug Screen. Data for the cln2 rad14 strain (AID 165);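 also: 0% = growth equal to vehicle treated cultures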; conditions: S. cerevisiae cln2 rad14 strain, at 50.0 µM, hits give high values
Procedure, shortened: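 Strain: cln2 rad14 yeast, altered in cell cycle control and DNA damage repair. Read-out: growth inhibition vs vehicle.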

[5] = NCI Yeast Anticancer Drug Screen. Data for the bub3 strain (AID 167); conditions: S. cerevisiae bub3 mutant strain, at 50.0 µM, hits give high values
Procedure, shortened: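 In this screen, a yeast mutant lacking normal mitotic checkpoint function is challenged with compound. Relative growth versus vehicle gives the inhibition value.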

[6] = NCI Yeast Anticancer Drug Screen. Data for the mlh1 rad18 strain (AID 175); conditions: S. cerevisiae mlh1 rad18 strain growth inhibition; at 50.0 µM; hits give high values
Procedure, shortened: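 A repair-deficient yeast strain is exposed to test compound, and growth is scored relative to vehicle-treated controls.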

| Compound | growth inhibition [1] | growth inhibition [2] | growth inhibition [3] | growth inhibition [4] | growth inhibition [5] | growth inhibition [6] |
| --- | --- | --- | --- | --- | --- | --- |
| O=C(COc1c(Cl)cc(Cl)c2ccccc12)NC1c2ccccc2Oc2ccccc21 | 22.6% | 0.4% | 34.1% | 7.45% | 10.2% | 14.4% |
| C#[N+]CCOP(=O)(OCC1OC(n2cc(C)c(=O)[nH]c2=O)CC1N=[N+]=[N-])O[C@H]1CC[C@@]2(C)C(=CC[C@H]3[C@@H]4CC[C@H](C(C)CCCC(C)C)[C@@]4(C)CC[C@@H]32)C1 (stereo not given in full) | -18.8% | -30.1% | -24.6% | 3.05% | -0.35% | -17.4% |
| CC1=C(C)C(=O)C=CC1=O | 19.9% | 6.3% | 5.3% | -1% | 3.95% | 12% |
| CCOC1(c2ccccc2)CCNCC1 | 21.9% | -0.65% | 29.4% | 15.7% | 16.3% | 12.9% |
| ClC(Cl)(Cl)CC(Br)c1ccccc1 (stereo not given) | -1.55% | -8.8% | 7.55% | -22.9% | -6.9% | 2.25% |
| CCOC(=O)c1nc(N(C)C)oc(=O)c1C | 25.1% | 33.1% | 28.1% | -0.7% | 18.6% | 13.6% |
| O=C(CCC(=O)Nc1ccc(Cl)c(Cl)c1)CC(=O)c1ccc(F)cc1 | -17.4% | -9.4% | 14.4% | 4.3% | 19.1% | -1.65% |
| CC1(C)CCC2(C)CC=C3C(C)(CCC4C3(C)CCC3C(C)(C)C(O)CCC43C)C2C1 (stereo not given) | 0.9% | -4.2% | -23.2% | -10.3% | -18% | -10.4% |
| Cc1c(-c2ccccc2)nnn1-c1ccc(F)c(Cl)c1 | -16.4% | -27.1% | -8.75% | -10.4% | 6.95% | -12.4% |
| NC1CCC2(O)c3ccccc3C2C1 (stereo not given) | -0.95% | 0.05% | 22.2% | 18.9% | 5.7% | 7.35% |
| CC(=O)OCC1(C)C(O)CCC2(C)C1CCC1CC3CC12CCC3(O)CO (stereo not given) | 12.2% | -26% | 13.8% | 2.95% | -23.4% | 7.9% |
| COc1ccc(/C=C2/C(=O)N(c3ccccc3)N=C2C)cc1 | 22.2% | -2.2% | 17.3% | 0.4% | 16.7% | 22.1% |
| O=c1[nH]c(=O)n(C2CC(O)C(CO)O2)cc1NN=NCCCc1ccccc1 (stereo not given) | -21.8% | -12.4% | -8.5% | 10.8% | -11.3% | -32.5% |
| CN(Cc1cccc(Cl)c1)C(=O)NC(C)(C)C | 2.85% | -6.85% | 15.8% | 4.2% | 14.6% | 0.05% |
| CCOC(=O)CCC(C#N)C(=O)OCC (stereo not given) | 0.45% | -3.9% | 9.3% | -10.2% | 27.6% | 6% |
| CC(=O)Oc1ccc2c(-c3ccccc3)c(Oc3ccc(Cl)cc3)c(=O)oc2c1 | -4.2% | -5.05% | -3.7% | -16.1% | 3.3% | 4.35% |
| CCCC#CCN(CCCC)CCCC | -8.95% | 0.15% | -3.8% | -7.9% | 58% | -20.1% |
| O=c1cc(O)cc(CO)o1 | -7.65% | 5.7% | -9.8% | 1.2% | -21.2% | -2.05% |
| OC1CC/C=C\CC/C=C/CCC1O (stereo not given) | -5.75% | 6.45% | 0.5% | 24.1% | 3.8% | 0.55% |
| CC1=CC(O)(c2ccccc2)C(N2CCOCC2)N1O (stereo not given) | -2.85% | -25.6% | -3.5% | 13.6% | 23.4% | -8.55% |

| Compound | growth inhibition [1] | growth inhibition [2] | growth inhibition [3] | growth inhibition [4] | growth inhibition [5] | growth inhibition [6] |
| --- | --- | --- | --- | --- | --- | --- |
| COc1cc2c(c(OC)c1OC)-c1ccc(OC)c(=O)cc1C(NC(=O)CCCCCNc1ccc(N=[N+]=[N-])cc1[N+](=O)[O-])CC2 (stereo not given) | 88.5% (active) | 84.4% (active) | 45% | 36% | 12.8% | 84.3% (active) |
| COc1cccc(OC)c1C | 15.1% | -11.1% | -10.6% | 14.6% | -4.25% | 16.6% |
| COc1ccc2c(c1)C/C(=C\c1ccc(O)c(OC)c1)C2=O | -46.5% | -14% | -33.5% | -9.9% | 7.8% | -10.1% |
| Nc1ccn(CCC(COCc2ccccc2)COCc2ccccc2)c(=O)n1 | 35.8% | -13.4% | 0.75% | -5.6% | -5.45% | 5.75% |
| COC(=O)C(Nc1ccc(OC)cc1)c1ccccc1 (stereo not given) | -3.85% | -1.35% | -8.6% | -21.6% | 4% | -13.6% |
| CCCCN=C(N)N=C(N)N | 6.7% | 2.75% | 0.75% | -7.45% | -5.15% | 4.05% |
| O=C1CSSCC(=O)Nc2ccccc2N1 | 6.35% | 0.5% | -0.2% | 16.2% | 19.4% | -4% |
| Cc1cc(C)c2ccccc2n1 | -6.45% | -30.4% | -8.2% | -3.4% | -5.1% | 18.1% |
| CCN(CC)C(=O)Oc1cc(C)c([N+](C)(C)C)cc1C(C)C | 10.1% | 6.7% | 13.2% | 17.8% | 24.6% | -27.7% |
| COc1ccc2nc3cc([N+](=O)[O-])ccc3c(Nc3ccc(S(=O)(=O)NC(C)=O)cc3)c2c1 | 76.3% (active) | 36.4% | 67.8% | 36% | 64.5% | 75.2% (active) |
| Clc1ccc(C=Nc2ccccc2)c(Cl)c1 | 23.9% | 10.8% | 20.9% | 11.5% | -2.75% | 26.6% |
| O=C(O)Cc1cccc2nnnn12 | 14.2% | -17.8% | -7.5% | 15.1% | -4.75% | 23.9% |
| Nc1ccc(Cl)cc1Cl | -28.3% | -7.1% | -33.5% | -34% | -0.1% | -21.3% |
| CC(O)c1cc2c(s1)C(=O)c1sccc1C2=O (stereo not given) | 90.6% (active) | 93.5% (active) | 92% (active) | 91.2% (active) | 91.9% (active) | 91.2% (active) |
| CCCCC(CCCC)c1ccccn1 | -15.1% | -10.9% | 8.15% | -18.2% | 8.85% | -14.4% |
| C=CCNC(=O)CC(C)(C)C | 25.6% | 12.3% | 0.35% | 9.3% | 23.9% | 20.2% |
| CC(C)NC(=O)c1ccccc1S(=O)c1ccccc1C(=O)NC(C)C | -16.4% | 3.45% | 8.15% | 11.3% | 5.05% | 7.25% |
| CCCC(NC(=O)OCc1ccccc1)C(=O)NC(Cc1ccc(O)cc1)C(=O)O (stereo not given) (Cbz-[Nva]-Tyr-OH; configuration not given here) | -3.5% | -0.35% | -4.2% | 7% | -16.4% | 10% |
| CCOc1cc2c(cc1O)CC[C@@H]1[C@@H]2CC[C@]2(C)C(N)CC[C@@H]12 (stereo not given in full) | -0.95% | 5.85% | -18.2% | -33.1% | -20.1% | -8.8% |
| CN1/C(=C\N=O)C(C)(C)N(O)C1(C)C | 16.6% | -13.9% | 2.55% | 17.2% | 5.85% | -85.7% |
